# Values joined by “and” are separate entries in the source; they are usually repeats but may differ in a detail not shown here. Equal values may be shown once. Results filed as inconclusive are left out. A number with no mark means an inactive call. Active and inactive are the calls of the source. Unless noted, calls come from the whole dose curve; as a rule, active = well fitted curve in either direction with a large enough effect (not every such curve was filed as active); inconclusive = small, poorly fitted or top-dose-only effect, or another doubt; inactive = flat fitted curve, though single readings scatter.
# Tests used:
# [1] = AP1 Signaling Pathway (AID 357); details: ME-180 (cervical carcinoma) AP-1-bla reporter, EGF-induced, beta-lactamase ratio, 5 h;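 note: ME-180 reporter cells stimulated with EGF at its EC50 level; % is set by controls: 0 for no effect and ±100 for the full control effect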
# How it was run: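 First, ME-180 AP-1-bla cells were cultured overnight at 37 °C in low-serum Opti-MEM. Next, titrated compounds with EC50 EGF were incubated 5 hours. Finally, CCF4 was added for 2.5 hours and the 460/530 nm ratio recorded.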
# [2] = target: Cytochrome P450 1A2 (Homo sapiens) (UniProt P05177); assay: p450-cyp1a2 (AID 410; calls by dose curve; note: potency is the fitted concentration of half-maximal effect;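 for activity change, negative = inhibition: -100% = full effect of reference inhibitor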); details: recombinant CYP1A2, luciferin-ME demethylation, luminescence; series mostly up to 57 µM
# How it was run: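 Read-out is luminescence from luciferin produced by CYP1A2 demethylation of Luciferin-ME (100uM, at Km). Detection reagent stopped the 60 min NADPH-dependent reaction; signals were normalized to 57 uM furafylline.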
# [3] = NFAT Signaling Pathway (AID 444); details: Jurkat NFAT-bla M1, carbachol, beta-lactamase ratio, 5 h;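 note: carbachol stimulus at about its EC50 of 1 µM final; % is set by controls: 0 for no effect and ±100 for the full control effect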
# How it was run: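 Read-out: CCF4 FRET ratio (460 nm/530 nm) after 1 h RT dye loading, used for %activity and AC50 from titration series. Cells: Jurkat NFAT-β-lactamase/M1 line, treated with compound plus 1 uM carbachol for 5 h, 37 °C.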
# [4] = Cell Viability - BJ (AID 421; calls by dose curve;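 note: potency is the fitted concentration of half-maximal effect; cells exposed to compound for 40 hours at 37 °C before readout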); details: BJ fibroblast viability, qHTS
# How it was run: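 Quantitative HTS: ATP depletion in BJ cells after 40 hr compound exposure in complete culture medium, detected with CellTiter-Glo; AC50 from standard Hill fits.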
# [5] = Cell Viability - Jurkat (AID 426;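 active = dose-dependent loss of cell ATP signal giving a full or clear fitted curve, ranked by lower potency value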;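 note: potency is the fitted concentration of half-maximal effect; cells exposed to compound for 40 hours at 37 °C before ATP read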); details: qHTS
# How it was run: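 Cytotoxicity was scored as loss of cellular ATP, measured by luciferase-based luminescence, in Jurkat clone E6-1 cells after 40 h compound treatment; tamoxifen and doxorubicin served as positive controls.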
# [6] = Cell Viability - Hek293 (AID 427;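 active = compounds whose dose-response curve shows a full or clear partial loss of cell viability, called from curve shape rather than a numeric limit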;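 note: potency is the fitted concentration of half-maximal effect; cells exposed to compound for 40 hours at 37 °C before reading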); details: qHTS
# How it was run: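 AC50 values derive from Hill-modelled concentration-response of ATP-based luminescence, normalized between DMSO-only and 100 uM tamoxifen controls. Cells were exposed in complete culture medium for 40 hr at 37 °C before detection.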
# [7] = Cell Viability - HepG2 (AID 433; calls by dose curve;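 note: potency is the fitted concentration of half-maximal effect; cells exposed to compound for 40 hours; potency for ATP loss meaning cytotoxicity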); details: qHTS
# How it was run: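 HepG2 cells, 1500 per well, treated 40 hr at 37 °C in complete medium; viability from intracellular ATP by CellTiter-Glo luminescence. Normalized to DMSO and 100 uM tamoxifen; AC50 from Hill fit of qHTS concentration-response.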
# [8] = Cell Viability - SK-N-SH (AID 435; calls by dose curve;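 note: potency is the fitted concentration of half-maximal effect; compound exposure lasted 40 h at 37 °C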); details: SK-N-SH neuroblastoma cell viability qHTS
# How it was run: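 SK-N-SH neuroblastoma cells (1500/well) treated 40 h at 37 °C in complete medium; viability read as cellular ATP by CellTiter-Glo luminescence. Normalized to DMSO and 100 uM tamoxifen; AC50 from Hill fits of qHTS concentration-response.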
# [9] = Cell Viability - MRC5 (AID 434; calls by dose curve;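 note: potency is the fitted concentration of half-maximal effect; cells exposed to compound for 40 hours at 37 °C; potency reflects cytotoxicity seen as loss of intracellular ATP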); details: MRC5 lung fibroblast viability, qHTS
# How it was run: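 AC50 values come from Hill-equation fits of intracellular ATP loss, measured by CellTiter-Glo luminescence. Normal lung fibroblasts (MRC5) had 40 hr compound treatment at 37 C, normalized between DMSO and 100 uM tamoxifen.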
# Cytochrome P450 1A2 (Homo sapiens), sequence (P05177 whole entry, looked up): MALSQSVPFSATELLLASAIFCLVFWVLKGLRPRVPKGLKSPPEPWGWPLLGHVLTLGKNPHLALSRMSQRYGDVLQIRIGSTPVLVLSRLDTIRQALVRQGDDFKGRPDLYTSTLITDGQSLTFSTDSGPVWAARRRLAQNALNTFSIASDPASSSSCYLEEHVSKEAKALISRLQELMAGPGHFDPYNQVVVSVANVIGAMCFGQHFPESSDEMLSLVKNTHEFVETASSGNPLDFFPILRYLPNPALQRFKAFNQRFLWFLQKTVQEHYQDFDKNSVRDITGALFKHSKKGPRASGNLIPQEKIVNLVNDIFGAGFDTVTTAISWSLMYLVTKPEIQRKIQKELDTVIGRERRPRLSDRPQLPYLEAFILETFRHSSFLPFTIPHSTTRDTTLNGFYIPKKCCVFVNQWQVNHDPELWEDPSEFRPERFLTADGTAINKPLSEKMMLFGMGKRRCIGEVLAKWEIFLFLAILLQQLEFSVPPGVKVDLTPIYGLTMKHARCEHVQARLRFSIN
smiles,measurement,setting,value
CN1CCN(CC(=O)N2c3ccccc3C(=O)Nc3cccnc32)CC1,"activity change, negative = inhibition",[1]; at 17.2 µM (top of the series),-3.75% and 6.17%
same,"activity change, negative = inhibition",[1]; at 38 µM (top of the series),9.42%
same,Potency,[2],inactive
same,"activity change, negative = inhibition",[3]; at 17.2 µM (top of the series),-94.8% (active)
CC(=O)Nc1nnc(S(N)(=O)=O)s1,"activity change, negative = inhibition",[1]; at 17.2 µM (top of the series),2.87%
same,"activity change, negative = inhibition",[1]; at 38 µM (top of the series),2.53%
same,Potency,[2],inactive
same,"activity change, negative = inhibition",[3]; at 17.2 µM (top of the series),-0.673% and -9.62%
same,"activity change, negative = inhibition",[3]; at 38 µM (top of the series),2.29%
CCC(=O)c1ccc2c(c1)N(CCCN(C)C)c1ccccc1S2,Potency,[2],631 nM (active)
same,"activity change, negative = inhibition",[3]; at 38 µM (top of the series),-89.3% (active)
COCCOC(=O)C1=C(C)NC(C)=C(C(=O)OC(C)C)C1c1cccc([N+](=O)[O-])c1 (configuration not stated),"activity change, negative = inhibition",[1]; at 17.2 µM (top of the series),-20.8%
same,"activity change, negative = inhibition",[3]; at 17.2 µM (top of the series),-7.25%
CN1CCN(C2=Nc3ccccc3Oc3ccc(Cl)cc32)CC1,Potency,[2],3160 nM (active)
same,"activity change, negative = inhibition",[3]; at 17.2 µM (top of the series),-75.6% (active)
Fc1ccc(C(c2ccc(F)cc2)N2CCN(C/C=C/c3ccccc3)CC2)cc1,"activity change, negative = inhibition",[1]; at 17.2 µM (top of the series),-10.9%
same,"activity change, negative = inhibition",[3]; at 17.2 µM (top of the series),-88.5% (active)
C[C@]12CCC(=O)C=C1CC[C@@H]1[C@@H]2CC[C@@]2(C)[C@H]1CC[C@]2(O)C(=O)CO,"activity change, negative = inhibition",[1]; at 17.2 µM (top of the series),14.7%
same,"activity change, negative = inhibition",[3]; at 17.2 µM (top of the series),2.94%
C[C@]12C=CC(=O)C=C1CC[C@H]1[C@@H]3C[C@@H](O)[C@](O)(C(=O)CO)[C@@]3(C)C[C@H](O)[C@@]12F,"activity change, negative = inhibition",[1]; at 17.2 µM (top of the series),-5.22%
same,"activity change, negative = inhibition",[3]; at 17.2 µM (top of the series),16.1%
Nc1ncn([C@@H]2O[C@H](CO)[C@@H](O)[C@H]2O)c(=O)n1,Potency,[4],> 92 µM
same,Potency,[5],1.01 µM (active)
same,Potency,[6],6.9 µM (active)
same,Potency,[7],> 92 µM
same,Potency,[8],16.6 µM (active)
NCCCNCCSP(=O)(O)O,"activity change, negative = inhibition",[1]; at 38 µM (top of the series),11.2%
same,Potency,[2],inactive
same,"activity change, negative = inhibition",[3]; at 38 µM (top of the series),-0.295%
O=c1[nH]c(=O)n([C@H]2C[C@H](O)[C@@H](CO)O2)cc1Br,Potency,[4],> 92 µM
same,Potency,[6],> 92 µM
same,Potency,[7],> 92 µM
same,Potency,[9],> 92 µM
same,Potency,[8],> 92 µM
O=C(CCCN1CCC(O)(c2cccc(C(F)(F)F)c2)CC1)c1ccc(F)cc1,"activity change, negative = inhibition",[1]; at 38 µM (top of the series),14.4%
same,Potency,[2],inactive
same,"activity change, negative = inhibition",[3]; at 38 µM (top of the series),-2.13%
CCCCNc1c(C(=O)OCC)c(C)nc2c1cnn2CC,"activity change, negative = inhibition",[1]; at 38 µM (top of the series),-13.4%
same,Potency,[2],631 nM (active) and 63.1 nM (active)
same,"activity change, negative = inhibition",[3]; at 17.2 µM (top of the series),-22.8%
same,"activity change, negative = inhibition",[3]; at 38 µM (top of the series),-0.356%
CCOC(=O)c1cnc2c(cnn2CC)c1NN=C(C)C,Potency,[2],501 nM (active) and 126 nM (active)
same,"activity change, negative = inhibition",[3]; at 38 µM (top of the series),6.94%
COCCCC/C(=N\OCCN)c1ccc(C(F)(F)F)cc1,"activity change, negative = inhibition",[1]; at 17.2 µM (top of the series),14.9%
same,"activity change, negative = inhibition",[3]; at 17.2 µM (top of the series),24.5%
CN(C)CCCN1c2ccccc2Sc2ccc(C(F)(F)F)cc21,Potency,[2],1.58 µM (active) and 794 nM (active)
same,"activity change, negative = inhibition",[3]; at 17.2 µM (top of the series),-88.2% (active)

# Source: PubChem BioAssay (NCATS)
